PubChem BioAssay AID940 (Emory University Molecular Libraries Screening Center, 2007)
Several values for one entry are separate records, joined by “and”; a condition that tells them apart may be missing. Equal values may be shown once. In all, about 260,000 compounds went through this assay and about 2,200 (0.85%) were called active.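 The calls were made as follows: active = compounds whose cAMP rise, as percent of the full-agonist control response, exceeds 60; inactive = the rest.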 For the sample, actives were picked, then their nearest neighbours and some compounds at random. The source holds several records for some structures; these can differ, active in one and inactive in another.

These compounds were tested against Prostaglandin E2 receptor EP2 subtype (Homo sapiens) (UniProt P43116) (assay: modulation of human EP2 prostaglandin signaling – cell-based, HTRF cAMP, PGE2 stimulation, primary screen (AID 940;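 also: rat C6 glioma line stably carrying human EP2 under a CMV promoter; the protocol text gives 20 µM as final concentration; 100% = response of wells given 1 µM PGE2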)). Details: EP2-expressing cells, cAMP HTRF FRET, PGE2 co-stimulation; at 25 µM; stronger effect = higher value.
Sequence of Prostaglandin E2 receptor EP2 subtype (Homo sapiens) (P43116 whole entry, looked up): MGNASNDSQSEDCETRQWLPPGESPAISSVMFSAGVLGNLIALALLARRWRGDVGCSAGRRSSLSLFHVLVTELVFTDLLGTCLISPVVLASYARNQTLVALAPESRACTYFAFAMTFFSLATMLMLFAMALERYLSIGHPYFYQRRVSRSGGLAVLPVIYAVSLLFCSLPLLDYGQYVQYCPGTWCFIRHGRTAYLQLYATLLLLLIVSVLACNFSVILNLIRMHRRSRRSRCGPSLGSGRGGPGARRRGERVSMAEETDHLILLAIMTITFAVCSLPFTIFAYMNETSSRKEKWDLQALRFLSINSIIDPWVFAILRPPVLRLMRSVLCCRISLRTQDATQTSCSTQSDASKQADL

Structure (SMILES)	induction
Cc1ccccc1C(=O)Nc1ccccc1Sc1ccccc1	73.8% (active)
CC(C)n1c(SCC(=O)Nc2ccccc2N2CCCCC2)nc2c1c(=O)n(C)c(=O)n2C	9.15% (inactive)
Cn1c(=O)sc2cc(S(=O)(=O)NC3(c4ccccc4F)CC3)ccc21	-176% (inactive)
CC(C)(C)c1nn(-c2ccc(F)cc2)c2[nH]c(=O)c(CNCCc3ccncc3)cc12	-25.4% (inactive)
Cn1c(-c2ccc(F)cc2)cnc1SCC(=O)NCc1ccco1	-17% (inactive) and -3.43% (inactive)
O=c1[nH]c(CSc2ncc(-c3ccc(F)cc3)n2Cc2ccco2)nc2ccccc12	46.2% (inactive) and 68.4% (active)
COc1cc(NC(=O)CSc2ncnc3c2sc2nc4cc(C)ccc4cc23)cc(OC)c1	-7.45% (inactive)
COCC(=O)Nc1nnc(Cc2ccccc2)s1	-1.1% (inactive)
CC(C)CCSc1ncnc2c1oc1nc3c(cc12)COC(C)(C)C3	29.9% (inactive)
CCn1c(CSc2nc(C)cc(C)n2)nnc1SCC(=O)Nc1cccc(C(F)(F)F)c1	-10.6% (inactive)
COC(=O)c1sc2[nH]c(=S)n(N)c(=O)c2c1C	78.1% (active)
COc1ccc(N2CCN(C(c3ccccc3)c3nnnn3Cc3cccs3)CC2)cc1 (stereo not given)	21.1% (inactive)
O=C(COc1ccc(Cl)cc1)Nc1ccccc1CO	-10.2% (inactive)
COc1ccc(S(=O)(=O)NCc2ccc3c(c2)OCO3)c(Cl)c1Cl	-0.88% (inactive)
COc1ccc(C(=O)N2CC3(C)CC2CC(C)(C)C3)cc1OC (stereo not given)	-6.8% (inactive)
COC(=O)CSc1nc(C2CC2)nc2ccccc12	4.21% (inactive)
COc1ccccc1NC(=S)N1CCC(NC(=O)C23CC4CC(CC(C4)C2)C3)CC1	-21% (inactive) and -7.94% (inactive)
O=C(CCn1c(SCC(=O)c2ccccc2)nc2ccccc2c1=O)NCc1ccc(F)cc1	11.2% (inactive)
CCn1c2ccccc2c2cc(CC(N)=O)ccc21	13.3% (inactive)
CCNC(=O)c1c(O)c2cccc3c2n(c1=O)CC3	60.8% (active)
CCOC(=O)N1CCN(CC(=O)Nc2cc(C)nn2-c2nc3ccccc3s2)CC1	32.4% (inactive)
CC1(C)CCC[C@@]2(C)C1[C@@H](O)C[C@]1(C)C2CC[C@@H]2[C@@]3(C)CC[C@H](C(C)(C)O)[C@@H]3CC[C@@]21C (stereo not given in full)	16.7% (inactive)
NC(=S)N/N=C/c1coc2cc(Cl)ccc2c1=O	5.33% (inactive)
Cc1ccc(CN(Cc2cc3cc4c(cc3[nH]c2=O)OCCO4)Cc2nnnn2C2CCCC2)cc1	2.08% (inactive)
O=C(NCc1ccco1)c1cc2sccc2n1Cc1ccc(F)cc1	41.1% (inactive)
